Laboratory results from PubChem BioAssay AID1159580 (chemical genetic matrix, 2015).
Values joined by “and” are separate entries in the source; they are usually repeats but may differ in a detail not shown here. Equal entries are not always repeated. In all, about 5,500 compounds went through this assay and about 2,000 (36%) were called active. Another 18% or so got no clear call; they are omitted. Rule as the data show it: active = normalized growth mostly below about 0.91 (no sharp cut-off); inconclusive = no clear call, values can overlap the other calls; inactive = mostly above about 0.92. This is one part of the list.

Experiment: chemical genetic growth profiling, strain panel (AID 1159580);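 also: tested at 20 µM; growth read once vehicle control cultures reached saturation at 30 °C; 1 = growth at the plate median or of vehicle wells; lower values mean less growth of the strain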
Conditions: S. cerevisiae deletion strains, growth OD

Measured: normalized growth

N#C/C(=C\c1ccc(O)cc1)C(=O)O
inactive: locus YAL013W, strain DEP1, hits give low values 0.988 | locus YAL021C, strain ccr4, hits give low values 0.979 | locus YAL026C, strain drs2, hits give low values 1 | locus YAL030W, strain snc1, hits give low values 1.01 | locus YBL061C, strain skt5, hits give low values 1.01 | locus YBR009C, strain hhf1, hits give low values 1.02 | locus YBR021W, strain FUR4, hits give low values 1.02 | locus YBR023C, strain chs3, hits give low values 1 | locus YBR171W, strain sec66, hits give low values 0.991 | locus YBR229C, strain ROT2, hits give low values 0.956 | locus YBR231C, strain swc5, hits give low values 1.01 | locus YBR279W, strain paf1, hits give low values 1 | locus YCL011C, strain gbp2, hits give low values 0.987 | locus YCL016C, strain dcc1, hits give low values 1.01 | locus YCL029C, strain bik1, hits give low values 0.997 | locus YCL061C, strain MRC1, hits give low values 0.993 | locus YCL069W, strain vba3, hits give low values 0.996 | locus YCR088W, strain abp1, hits give low values 0.987 | locus YDL005C, strain med2, hits give low values 0.997 | locus YDL035C, strain GPR1, hits give low values 0.994 | locus YDL040C, strain nat1, hits give low values 1 | locus YDL074C, strain BRE1, hits give low values 0.966 | locus YDL101C, strain DUN1, hits give low values 0.951 | locus YDL134C, strain PPH21, hits give low values 0.987 | locus YDL185W, strain tfp1, hits give low values 0.976 | locus YDL192W, strain arf1, hits give low values 0.993 | locus YDR001C, strain nth1, hits give low values 0.996 | locus YDR069C, strain doa4, hits give low values 1 | locus YDR101C, strain arx1, hits give low values 1.01 | locus YDR137W, strain rgp1, hits give low values 0.992 | locus YDR150W, strain NUM1, hits give low values 0.981 | locus YDR159W, strain sac3, hits give low values 1.01 | locus YDR162C, strain NBP2, hits give low values 0.937 | locus YDR195W, strain ref2 0.988 | locus YDR297W, strain sur2, hits give low values 0.997 | locus YDR318W, strain mcm21, hits give low values 1.04 | locus YDR334W, strain swr1, hits give low values 0.961 | locus YDR335W, strain msn5, hits give low values 1 | locus YDR388W, hits give low values 1.01 | locus YDR392W, strain spt3, hits give low values 0.972 | locus YDR502C, strain sam2, hits give low values 0.987 | locus YEL003W, strain gim4, hits give low values 0.989 | locus YEL037C, strain rad23, hits give low values 0.986 | locus YEL061C, strain CIN8 (second series), hits give low values 0.984 | locus YEL061C, strain CIN8, hits give low values 0.984 | locus YER015W, strain faa2, hits give low values 1 | locus YER016W, strain bim1, hits give low values 1.01 | locus YER110C, hits give low values 0.999 | locus YER111C, strain swi4, hits give low values 0.999 | locus YER155C, strain BEM2 (second series), hits give low values 1.01 | locus YER155C, strain BEM2, hits give low values 0.987 | locus YER167W, strain BCK2, hits give low values 1.01 | locus YFR010W, strain ubp6, hits give low values 0.983 | locus YGL078C, strain dbp3, hits give low values 0.985 | locus YGL086W, strain mad1, hits give low values 1.02 | locus YGL167C, strain pmr1, hits give low values 1.01 | locus YGL173C, strain kem1, hits give low values 1 | locus YGL227W, strain vid30, hits give low values 0.998 | locus YGL240W, strain doc1, hits give low values 1.03 | locus YGL248W, strain PDE1, hits give low values 0.976 | locus YGL253W, strain hxk2, hits give low values 0.999 | locus YGR078C, strain PAC10, hits give low values 0.97 | locus YGR135W, strain pre9, hits give low values 0.988 | locus YGR229C, strain SMI1, hits give low values 0.996 | locus YGR252W, strain gcn5, hits give low values 1.09 | locus YHR013C, strain ard1, hits give low values 1.02 | locus YHR027C, strain rpn1, hits give low values 0.99 | locus YHR030C, strain SLT2, hits give low values 0.997 and 1.06 | locus YHR079C, strain IRE1 (second series), hits give low values 1 | locus YHR079C, strain IRE1, hits give low values 1.07 | locus YHR094C, strain hxt1, hits give low values 0.998 | locus YHR129C, strain ARP1, hits give low values 0.986 | locus YHR142W, strain chs7, hits give low values 0.954 | locus YHR200W, strain rpn10, hits give low values 0.996 | locus YIL066C, strain RNR3, hits give low values 0.981 | locus YIL073C, strain SPO22, hits give low values 1.1 | locus YIL125W, strain kgd1, hits give low values 0.997 | locus YIR030C, strain dcg1, hits give low values 0.988 | locus YJL092W, strain hpr5, hits give low values 0.979 | locus YJL095W, strain BCK1 (second series), hits give low values 1 | locus YJL095W, strain BCK1, hits give low values 0.979 and 1.08 | locus YJL115W, strain asf1, hits give low values 0.988 | locus YJL129C, strain trk1, hits give low values 0.98 | locus YJL134W, strain LCB3, hits give low values 0.983 | locus YJL154C, strain vps35, hits give low values 0.975 | locus YJL164C, strain tpk1, hits give low values 1 | locus YJL166W, strain qcr8, hits give low values 1.01 | locus YJL168C, strain set2, hits give low values 0.992 | locus YJL187C, strain SWE1 (second series), hits give low values 0.96 | locus YJL187C, strain SWE1, hits give low values 1 | locus YJR043C, strain POL32, hits give low values 1.04 | locus YJR066W, strain TOR1, hits give low values 0.992
